Only a selection was taken, and hits are over-represented in it overall.
Pf Dd2 growth: qHTS Primary assay for Inhibitors of Plasmodium falciparum Dd2 growth in vitro; 120,000 compounds, 4.3% hits; Potency, µM (series often up to 28.9 µM), inactives show at the highest dose activity, negative = inhibition, hits mostly inhibitors; P. falciparum Dd2 growth, SYBR Green, 72 h; active = well fitted inhibition curve with a large enough effect;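 note: plate controls were DMSO vehicle for no effect and reference drug for full effect; nearly all actives have a fitted effect of over 65% in size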
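Infected erythrocytes (Dd2, 0.3% parasitemia, 2.5% hematocrit final) are added to compound in RPMI-1640/Albumax II medium, grown 72 h at 37C in low oxygen, then lysed with saponin/Triton-X containing SYBR Green and read by fluorescence.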
* hit, by the source's call; i = inactive; [ ] = another dose, or the depositor's remark. Potency is the fitted concentration of half-maximal effect.

SMILES	Pf Dd2 growth
CNC(=O)[C@H]1C[C@H](Oc2cccnc2)CN1C(=O)NCc1ccc(F)cc1	-5.1%
O=C(CCn1nnc2ccccc21)N1CCOCC(O)(CN2CCCC2)C1 (stereo unspecified)	0.5%
O=C1CCN(C(=O)c2ccccc2)CCCC(C(=O)NCc2cccc(C(F)(F)F)c2)CCN1 (stereo unspecified)	-15.3%
Cc1ccc(C(=O)N2CCC(Cc3nc(C(C)C)no3)CC2)cc1C	i
COc1ccc(CC2CCOC3(CCNCC3)C2)cc1 (stereo unspecified)	i
Cc1noc(C)c1S(=O)(=O)N1CCCC(c2[nH]ccc2C(N)=O)C1 (stereo unspecified)	-9.0%
COc1ccc(-c2onc(C)c2C(=O)NCc2c(OC)cc(OC)cc2OC)cc1	i
Cc1ccc(C)c(C(=O)N2CCN(C(=O)c3nnn4c3COC(c3ccc(Cl)cc3)C4)CC2)c1 (stereo unspecified)	i
O=C(C[C@@H]1O[C@H](CNS(=O)(=O)c2ccc(Cl)cc2)[C@@H](O)[C@H]1O)NC1CC1	19.0%[44.1 µM]
COC(=O)c1cc(CN2CCCC3(CCNC3)C2)ccc1O (stereo unspecified)	-16.8%
CCn1nc(C)c(C(=O)N2CCC(=O)N(CC3CC3)C(C(C)C)C2)c1C (stereo unspecified)	-10.0%
CCN(CC)c1cc(C)c2cc(NC(=O)c3cccc(OC)c3OC)ccc2n1	-27.1%
CNC(=O)[C@H]1C[C@H](Oc2cccnc2)CN1S(=O)(=O)c1ccc(F)cc1	9.1%
O=C(CN1C(=O)NC(c2ccc(Cl)cc2)C2=C1COC2=O)Nc1cccc(C(F)(F)F)c1 (stereo unspecified)	-27.2%
O=c1c2nc(-c3ccc(O)c(F)c3)ccc2ncn1-c1ccc(F)cc1F	-25.9%[44.1 µM]
COc1cc(NC(=O)CCCN2C(=O)CCn3nc(-c4cn(C)c5ccccc45)cc32)cc(OC)c1	7.94µM*
O=C(c1ccncc1)N1CCC2(CC1)CC(c1ccccc1)C(=O)N(C1CC1)C2 (stereo unspecified)	-16.8%
NCC1(N2CCCC2)CCCCC1	10.3%[76.6 µM]
O[C@H]1CC[C@@H](Cc2cc(-c3ccc(F)cc3)on2)O[C@@H]1CNC1CCNCC1	-20.1%[44.1 µM]
COc1ccc(C(=O)NC[C@H]2O[C@H](Cc3cc(COc4ccccc4)on3)CC[C@@H]2O)cc1	-5.7%
COc1ccc(Cn2nc(C3CC3)nc2-c2c(F)cccc2Cl)cc1	-21.0%
COc1ccc(C(=O)N2CCc3nc(C(C)C)nc(-c4ccc(O)cc4)c3C2)cc1	8.91µM*
CN1CCOC[C@H]1c1ncc(-c2cccc(F)c2)[nH]1	0.1%[44.1 µM]
CCn1c2ccc(F)cc2c2nnc(SCCN3CCCCC3)nc21	12.6µM*
COc1ccc2[nH]c3c(c2c1)CCN(C)C31CCN(C(=O)c2nccc3ccccc23)CC1	10.7%
SMILES	Pf Dd2 growth
Cc1cccc(C(=O)N2CC[C@@](C)(O)[C@@H](Cc3ccccc3)C2)c1C	-14.3%
O=C(CCc1nc(-c2cccs2)no1)Nc1ccc([N+](=O)[O-])cc1	11.2µM*
CCOc1ccccc1NC(=O)CN(CCc1ccccc1)S(=O)(=O)c1ccc(C)cc1	11.2µM*
Cn1cccc1CNC(=O)C1c2ccccc2C(=O)N(Cc2ccccc2)C12CCCC2 (stereo unspecified)	i
CCOc1cccc2sc(NC(=O)c3ccc(S(=O)(=O)N4CCCCC4C)cc3)nc12 (stereo unspecified)	-6.9%
Cn1ncc(N2CCC(C(=O)Nc3ccccc3)C2)cc1=O (stereo unspecified)	18.5%
COCc1nc2nc(-c3ccccc3)c(-c3ccc(O)c(F)c3)cc2n1C	-1.3%[44.1 µM]
Cc1nn(C)cc1-c1nc2cc(S(=O)(=O)NC(C)C)ccc2n1C(C)C	10.2%
CN(Cc1cccnc1)c1nc2c(c(=O)[nH]1)CCN(CCc1ccccc1)CC2	24.6%[5.79 µM]
CC(=O)Nc1ccc(C(=O)N2CCC3(CC2)N=C(c2cccc(Br)c2)NO3)cc1	11.2µM*
O=C(c1ccc2c(c1)N(Cc1ccc(Cl)cc1)C(=O)c1ccccc1S2(=O)=O)N1CCN(Cc2ccccc2)CC1	i
COCCCNC(=O)c1c(C)noc1-c1cc(OC)c(OC)c(OC)c1	22.3%
Cc1noc(Cn2c(=O)c3cc4c(cc3n(CC(=O)Nc3ccc(C(C)C)cc3)c2=O)OCO4)n1	12.6µM*
O=C1CC(c2ccccc2)N(Cc2ccncc2)CCCNCCN1 (stereo unspecified)	-13.8%
CC(=O)c1ccc(NC(=O)c2cc3sccc3n2Cc2ccc(F)cc2)cc1	-11.8%
Cc1cc(C(=O)N[C@@H]2CN(Cc3ccccc3)C[C@H]2CN(C)C)n[nH]1	15.9%
O=C(NC1CCCCC1)[C@H]1CN2CCC1C[C@@H]2Cn1cc(CO)nn1 (stereo partly specified)	11.4%[44.1 µM]
COc1ccc(CCC(=O)Nc2cccc(-c3nnc4n3CCCC4)c2)cc1	7.94µM*
CCc1noc(-c2cn(C3CCN(C(=O)COc4ccc(F)cc4)C3)nn2)n1 (stereo unspecified)	i
CC(C)(C)OC(=O)N1CCC(c2c(C(=O)Nc3ccc4c(c3)OCCO4)cnn2-c2ccc(F)cc2F)CC1	3.98µM*
CCOC(=O)c1c(C)oc2nc(C)nc(NCCc3ccc(C)cc3)c12	-9.9%
COc1cccc(NC(=O)Nc2cccc(-c3cn4cccnc4n3)c2)c1	i
C[S+](=O)([O-])N1CC2(Cc3ccccc31)CN(C(=O)c1ccccc1F)C2	i
COc1ccc(CC(=O)N2Cc3ccccc3CC23CCCN([S+](C)(=O)[O-])C3)cc1 (stereo unspecified)	1.9%
CCN1CC(c2ccccc2)CC2(CCN(C(=O)COC)CC2)C1 (stereo unspecified)	-7.9%
SMILES	Pf Dd2 growth
COC[C@@H]1CN(C(=O)c2cn[nH]c2C)C[C@H]1c1ccncc1	19.1%
O=C(Cc1ccc(F)cc1)N1CCC2(CC1)CC(N(Cc1ccccc1)C1CC1)CCO2 (stereo unspecified)	5.62µM*
CCCC(=O)N1CCC2(CC1)SCC(=O)N2c1ccc(Cl)cc1	-4.0%
COc1ccccc1CCN1CCCC(CN(C)C(=O)Cn2cccnc2=O)C1 (stereo unspecified)	-2.3%
CC(=O)NCC(=O)N1CCC(Oc2ccccc2-c2nc(C3CC3)no2)C1 (stereo unspecified)	25.9%
O=c1cc(-c2cccnc2)oc2c(NCc3ccc(F)cc3)nccc12	11.2µM*
CCN1CCC(N(Cc2ccc3c(c2)OCO3)C(=O)Nc2cc(Cl)ccc2C(=O)OC)CC1	3.55µM*
Cc1ccc(C)c(NC(=O)Cn2c(C)cc3nc4n(c(=O)c32)CCCC4)c1	i
COc1ccc(-c2nc3scc(CCNC(=O)c4cccc(Br)c4)n3n2)cc1	1µM*
Cc1cc(NC(=O)N2CCC(Oc3ncccc3C(=O)N(C)C)C2)ccc1Br (stereo unspecified)	i
COCCOCc1nc(C2CCN(C(=O)Nc3ccc(OC)c(OC)c3)CC2)no1	6.2%
CN(Cc1ccc(-c2ccccc2)cc1)C(=O)Nc1ccccc1	-3.1%[44.1 µM]
